Compound activity (PubChem)
Hits are enriched below; roughly 2.8% of the tested compounds scored in any of these assays.
GLP1R ag – activates the human GLP-1 receptor; AID 624172; actives 0.007% (n = 380,000); HEK293 GLP-1R CRE-luciferase, luminescence, 4-6 h; cells express a hypersensitive GLP-1R form; P43220; Potency, µM (doses to about 45.6 µM), hits mostly activators
KCNH2 3.1 inh – KCNH2 3.1 (human) potassium channel inhibition; U2OS KCNH2 3.1, thallium flux FluxOr; stronger effect = lower value; activity change, % (tested at about 1.8 µM); actives 0.95% (n = 340,000);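 active = maximum activity change below -70%; inconclusive = maximum activity change from -70% to -50%; inactive = maximum activity change above -50%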;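 also: thallium influx rate constant from kinetic fluorescence after stimulation buffer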
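Steps: virus added to U2OS suspension (4 h, RT, dark); medium with 10% FBS added, cells plated, 37 C overnight; FluxOr/Red40 loading buffer 45 min RT; stimulation buffer, 2 min kinetic read; rate constant normalized.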
GLS inhibitor – blocks human kidney-isoform glutaminase activity. GLS enzymatic activity, qHTS titration. Potency, µM (doses to about 45.5 µM), hits mostly inhibitors. actives 0.21% (n = 410,000)
Target sequence (O94925 whole entry, looked up, canonical isoform): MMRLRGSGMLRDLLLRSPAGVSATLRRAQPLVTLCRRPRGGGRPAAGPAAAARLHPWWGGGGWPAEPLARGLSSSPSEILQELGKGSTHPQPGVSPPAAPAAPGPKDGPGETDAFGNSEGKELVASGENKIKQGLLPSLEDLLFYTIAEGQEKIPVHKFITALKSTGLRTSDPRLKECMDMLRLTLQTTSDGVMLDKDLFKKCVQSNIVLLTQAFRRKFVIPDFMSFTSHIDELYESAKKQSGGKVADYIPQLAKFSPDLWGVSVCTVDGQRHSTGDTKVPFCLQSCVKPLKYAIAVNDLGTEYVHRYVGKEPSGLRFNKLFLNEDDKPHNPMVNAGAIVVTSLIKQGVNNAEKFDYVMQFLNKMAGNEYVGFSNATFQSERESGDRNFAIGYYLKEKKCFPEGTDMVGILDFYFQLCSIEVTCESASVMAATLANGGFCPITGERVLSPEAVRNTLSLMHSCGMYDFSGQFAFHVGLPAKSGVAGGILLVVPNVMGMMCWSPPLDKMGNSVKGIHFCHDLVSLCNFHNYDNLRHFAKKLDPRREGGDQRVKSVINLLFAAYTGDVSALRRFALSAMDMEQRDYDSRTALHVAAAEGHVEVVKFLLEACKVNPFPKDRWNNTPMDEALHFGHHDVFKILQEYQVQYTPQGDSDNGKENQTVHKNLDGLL
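Two-point fluorescence kinetic (t0, 30 min RT) for hKGA; glutamate detected via glutamate oxidase–HRP–Amplex Red. Substrate: 1 mM L-glutamine solution; buffer 45 mM KH2PO4, pH 8.2.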
GLP1R cytotox – cytotoxicity counter-screen for GLP-1 receptor inverse agonists; actives 0.13% (n = 410,000); Potency, µM (titrated, usually from 38.3 µM), actives largely listed as inhibitors; HEK293 cAMP-luciferase reporter cells, luminescence, 24 h;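 also: loss of luciferase light is scored as toxicity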
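Seeding density was 200 cells/uL; after overnight-length (12 h) culture, 23 nL compounds went on for 24 h at 37 °C. Readout used a luciferase detection reagent, luminescence taken after 12 min at room temperature.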
KCNH2 WT inh – KCNH2 (human, wildtype) channel inhibition; activity change, % at 1.84 µM; AID 720551; Q12809; U2OS, BacMam KCNH2, thallium flux FluxOr; stronger effect = lower value; actives 0.37% (n = 340,000);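 active = maximum activity change below -70%; inconclusive = maximum activity change between -70% and -50%; inactive = maximum activity change above -50%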
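U2OS cells transduced with wild-type KCNH2 virus are loaded with FluxOr dye for 45 min, and thallium flux is measured in kinetic reads before and after stimulation buffer. Rate constants are normalized to DMSO controls.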
GLP-1R inv ag – inverse agonists of human GLP-1 receptor; P43220; HEK293 GLP-1R CRE-luciferase, luminescence, 24 h; GLP-1R form is constitutively active; Potency, µM (doses to about 38.3 µM), usual class: inhibitors; actives 1.6% (n = 410,000); also: nearly all actives have a fitted effect of over 55% in size
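Seeding at 200 cells/uL, 12 h culture, 24 hr compound treatment, then luciferase reagent and a luminescence read; cells are HEK293 stably expressing a constitutively active GLP-1R plus cAMP-responsive luciferase.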
Large screens that a line does not name were inactive; ! = not confirmed by another sample. Unless noted, calls follow the shape of the dose curve; as a rule, active = well fitted curve in the direction sought with a large enough effect; inconclusive = small, poorly fitted or top-dose-only effect, or another doubt; inactive = no such curve, though single readings can be large; an effect the other way counts as inactive or inconclusive.

CCCCCCOc1ccc(CN2CCN(C)CC2)cc1	GLS inhibitor inconclusive, GLP-1R inv ag 3.2µM
N#Cc1ccc(N2CCNCC2)c(F)c1	KCNH2 3.1 inh -76, KCNH2 WT inh inconclusive
Fc1ccc(C(OCCN2CCN(CCCc3ccccc3)CC2)c2ccc(F)cc2)cc1	none (no result: KCNH2 3.1 inh, GLP1R cytotox, KCNH2 WT inh, GLP-1R inv ag)
CCOC(=O)C1CCCN(Cc2ccc(-c3ccccc3)cc2)C1 (centres undefined)	GLP-1R inv ag inconclusive
C#CCN1CCN(c2ccc(F)cc2)CC1	none
Cc1ccc([C@H]2C[C@H](n3cc(C4CC4)nn3)[C@@H](O)CN2Cc2cccs2)cc1	GLP-1R inv ag inconclusive
CCOc1ccc(N2C(=O)/C(=C\c3cccs3)C(=O)NC2=S)cc1	none
Cc1cccc(NC(=O)c2ccc(F)c(S(=O)(=O)N3CCN(c4ccc(F)cc4)CC3)c2)c1	GLP-1R inv ag inconclusive (no result: GLP1R ag, KCNH2 3.1 inh, KCNH2 WT inh)
Fc1ccc(C(OCCN2CCCC2)c2ccc(Br)cc2)cc1 (centres undefined)	KCNH2 3.1 inh -72, GLP1R cytotox inconclusive, KCNH2 WT inh inconclusive, GLP-1R inv ag 5.6µM
N#CC(C#N)=C1C=CC=CN1/C(=C\c1ccco1)C(=O)c1ccc(Cl)cc1	KCNH2 3.1 inh -86, GLP-1R inv ag 5.6µM
CN1CCN(Cc2nc3ccccc3n2C)CC1	none
CCOc1ccc(N2C(=O)/C(=C/c3ccco3)C(=O)NC2=S)cc1	GLS inhibitor 1.8µM, GLP1R cytotox inconclusive
Fc1ccc(C(OCCN2CCCC2)c2ccc(F)cc2)cc1	KCNH2 3.1 inh -77, GLP-1R inv ag inconclusive
N=c1n(CCO)c2ccccc2n1Cc1ccccc1	GLP-1R inv ag inconclusive
COc1cccc(C(=O)CCN[C@@H](C)[C@H](O)c2ccccc2)c1	none (no result: KCNH2 3.1 inh, GLP1R cytotox, KCNH2 WT inh, GLP-1R inv ag)
CCCCCn1c(=N)n(CC(O)COc2ccccc2OC)c2ccccc21 (centres undefined)	KCNH2 3.1 inh -107!, GLP1R cytotox inconclusive, KCNH2 WT inh -85, GLP-1R inv ag inconclusive
CCOC(=O)c1c(NC(=O)CSc2nc3ccc(OC)cc3[nH]2)sc2c1CC(C)(C)NC2(C)C	GLP1R cytotox inconclusive, GLP-1R inv ag inconclusive
CN1CCN(CC(=O)Nc2ccc([N+](=O)[O-])cc2C(=O)c2ccccc2)CC1	KCNH2 3.1 inh -110, KCNH2 WT inh -103, GLP-1R inv ag inconclusive
Cc1ccc(S(=O)(=O)N(CC(=O)N2CCC(C)CC2)Cc2ccccc2F)cc1	GLP1R cytotox inconclusive, GLP-1R inv ag inconclusive
O=C(CCOc1cccc(Br)c1)Nc1ccc(F)c(S(=O)(=O)N2CCOCC2)c1	GLP1R cytotox inconclusive, GLP-1R inv ag 10µM
COc1ccc(C(=O)Nc2ccc(-c3cc(C(F)(F)F)nn3-c3ccccc3)cc2)cc1OC	GLP-1R inv ag inconclusive (no result: GLP1R ag, KCNH2 3.1 inh, KCNH2 WT inh)
CCN(CC)c1ccc(/C=C2\SC(=O)N(C(C)C)C2=O)o1	GLP1R cytotox inconclusive, GLP-1R inv ag inconclusive
Cc1ccc([C@H]2C[C@@H](n3cc(C4CC4)nn3)[C@H](O)CN2CC2CCCCC2)cc1	none
Cc1cccc(OCCNc2ncccc2[N+](=O)[O-])c1	GLP1R ag inconclusive
Cn1c(NN=O)nc2ccccc21	GLP1R cytotox inconclusive, GLP-1R inv ag 4.5µM
OC(CCCN1CCC(O)(c2ccc(Cl)cc2)CC1)c1ccc(F)cc1 (centres undefined)	GLP-1R inv ag inconclusive
O=C(NCc1c(-n2cccc2)sc2c1CCCC2)Nc1cccc(C(F)(F)F)c1	GLP-1R inv ag inconclusive (no result: GLP1R ag, KCNH2 3.1 inh, KCNH2 WT inh)
c1ccc(CCCN2CCN(CCOC(c3ccccc3)c3ccccc3)CC2)cc1	KCNH2 3.1 inh -117, GLP1R cytotox inconclusive, KCNH2 WT inh inconclusive, GLP-1R inv ag inconclusive
C[C@H]1C[C@H](C)C(=O)[C@@H]([C@H](O)CC2CC(=O)NC(=O)C2)C1	none (no result: KCNH2 3.1 inh, GLP1R cytotox, KCNH2 WT inh, GLP-1R inv ag)
CCN1C(=O)CCN(C2CCCC2)c2nc(Nc3ccc(C(=O)NC4CCN(C)CC4)cc3OC)ncc21	GLP1R cytotox inconclusive, GLP-1R inv ag inconclusive
CN1CCN(Cc2ccc3ccccc3c2)CC1	none
O=C(Cc1ccc(Br)cc1)NCc1ccccc1	GLP1R cytotox inconclusive, KCNH2 WT inh -300, GLP-1R inv ag inconclusive
